Out of some 330,000 compounds screened, about 4,100 (1.2%) were called active. Inconclusive results (about 2%) are left out. For the sample, actives were picked, then their nearest neighbours and some compounds at random. A number with no mark means an inactive call. The calls were made as follows: active = max response of -50% or lower; inconclusive = between -30% and -50%; inactive = -30% or higher.
These compounds were tested against Phosphatidylinositol 5-phosphate 4-kinase type-2 alpha (Homo sapiens) (UniProt P48426) (assay: qHTS for Inhibitors of phosphatidylinositol 5-phosphate 4-kinase (PI5P4K)). Details: PI5P4Kalpha enzyme, ADP-Glo luminescence, 60 min; stronger effect = lower value.
From the text: In addition to finding PI5P, we discovered the type II phosphatidylinositol 5-phosphate 4-kinase (PI5P4K) family (alpha, beta, gamma isoforms) that catalyze the conversion of PI5P to PI(4,5)P2. Alternatively, PI(4,5)P2 can also be synthesized through phosphatidylinositol-4-phosphate (PI4P) by the type I phosphatidylinositol 4-phosphate 5-kinases (PI4P5K). These PI5P4K enzymes therefore represent one way by which cells can regulate endogenous PI5P levels and play important roles in insulin signaling and in stress responses.
This proposal aims to identify and optimize specific modulators of human PI5P4K, phosphatidylinositol-5-phosphate 4-kinase (Type II PIPK), a family of kinases that regulate AKT signaling and tumor cell growth. In this project we aim to identify inhibitors of human PI5P4K using a quantitative high-throughput screening approach against the MLSMR containing ~400,000 small molecules.
NIH Chemical Genomics Center [NCGC]
NIH Molecular Libraries Probe Centers Network [MLPCN]
Assay Submitter (PI): Atsuo Sasaki, Beth Israel Deaconess Medical Center
2 microL of PI5P4Kalpha/substrate buffer (columns 1-2, 5-48) are dispensed into Greiner white solid bottom 1536-well assay plates; column 3 receives only PI5P4Kalpha buffer as 0x substrate controls; column 4 receives only substrate buffer as 0x PI5P4Kalpha controls. Final assay buffer consists of 0.038 M HEPES pH 7.4, 0.28 mM EGTA, 0.1% CHAPS, and 5% DMSO (final concentration). Compounds are then transferred via Kalypsys pin tool equipped with 1536-pin array (10 nL slotted pins, V&P Scientific, San Diego, CA). Following addition of compound, 1 microL of ATP (5 microM final concentration, all columns) is added to initiate the reaction. ATP is diluted in an assay buffer consisting of 0.02 M HEPES pH 7.4, 60 mM MgCl2, 15 microM ATP, and 0.1% CHAPS. The plates are then incubated at room temperature for 60 minutes. ADP-Glo reagent 1 is added (2 microL) and plates incubated for 45 minutes, before ADP-Glo reagent 2 (4 microL) is added and plates incubated for 30 minutes. They are then transferred to a ViewLux high-throughput CCD imager (PerkinElmer) wherein single end-point measurements of luminescence are acquired using a clear filter.
% is scaled to controls: 0 for no effect and ±100 for the full control effect.
Also: value at the top dose of about 77 µM.

Sequence of Phosphatidylinositol 5-phosphate 4-kinase type-2 alpha (Homo sapiens) (P48426 whole entry, looked up, canonical isoform): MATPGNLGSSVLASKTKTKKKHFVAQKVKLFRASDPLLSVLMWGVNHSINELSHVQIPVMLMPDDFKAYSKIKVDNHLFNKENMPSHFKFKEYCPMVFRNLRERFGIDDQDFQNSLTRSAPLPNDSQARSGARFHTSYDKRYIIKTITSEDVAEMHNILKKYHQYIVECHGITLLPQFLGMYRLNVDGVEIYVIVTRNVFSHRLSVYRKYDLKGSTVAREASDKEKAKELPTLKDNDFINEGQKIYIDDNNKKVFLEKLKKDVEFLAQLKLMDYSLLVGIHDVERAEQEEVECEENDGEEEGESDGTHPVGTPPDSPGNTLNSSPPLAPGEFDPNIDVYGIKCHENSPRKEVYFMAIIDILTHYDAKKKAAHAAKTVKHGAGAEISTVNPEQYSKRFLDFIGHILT

Structure (SMILES) | max response
CCOC(=O)CSc1nccc(N(C)C)c1C#N | -3.71%
OC(c1ccccc1)(c1ccccc1)C1CCN(CCCOc2ccccc2)CC1 | -3.47%
CCOC(=O)[C@H]1Nc2ccc(Cl)cc2[C@@H]2[C@H]1C1CC(c3ccccc31)N2C(=O)OCc1ccccc1 (some centres not stated) | 19.9%
CCOC(=O)[C@]12CCC=C1N(Cc1cccc3ccccc13)C(=O)[C@H](CC(=O)NCc1cccc(C(F)(F)F)c1)C2 | 11%
COc1ccc(C(=O)N2CCCCC2c2cc(C(=O)Nc3ccc(F)c(Cl)c3)no2)cc1 (configuration not stated) | -6.25%
CC(=O)N1c2ccc(S(=O)(=O)NCCC(=O)N(C)C3CCCCC3)cc2CC1C (configuration not stated) | -54.5% (active)
O=Cc1cn(CCOc2ccc(F)cc2)c2ccccc12 | 7.27%
O=S(=O)(c1ccc(NC(=S)NN=C(C2CC2)C2CC2)cc1)N1CCOCC1 | -67.5% (active)
COc1ccccc1-c1cc(NC(C)=O)c2ncc(-c3ccc(F)cc3)n2c1 | -5.85%
Cc1ccc(/C([O-])=C(/C(=S)NCc2ccco2)[n+]2ccccc2)cc1[N+](=O)[O-] | -51.3% (active)
O=S1(=O)CCN(C2CCCCCCCCCCC2)CC1 | 7.96%
CC1=NN(c2ccccc2)C(=O)C1C(=O)c1ccc([N+](=O)[O-])cc1 (configuration not stated) | 0.85%
COCCNC(=O)C1CCCN(Cc2ccccc2Cl)CC1 (configuration not stated) | 0.686%
CC1(C(=O)Nc2ccc3c(c2)OCCO3)CSCC(=O)N1CCOc1ccccc1 (configuration not stated) | -1.05%
O=C1c2ccccc2C(c2nc3ccccc3[nH]2)N1c1ccccc1 (configuration not stated) | -0.58%
Cc1ccc(C(NC(=O)C2CCN(CCOc3ccc(Cl)cc3Cl)CC2)c2ccccn2)cc1 (configuration not stated) | 5.45%
COc1ccc(C2OC(CCc3ccccc3)Cc3[nH]c(=S)[nH]c(=O)c32)cc1 (configuration not stated) | -4.14%
CN(C(=O)CN1CCN(c2cc(-c3ccc(OCc4ccccc4)cc3)ncn2)CC1)c1ccccc1 | -25%
COCc1c(N)c(C)nc(Cl)c1C#N | -79.4% (active)
Cn1c(Nc2ccc(F)cc2)nc2cc(-c3ccsc3)sc2c1=O | -0.288%
CCN1CCCC1CNC(=O)c1ccc2c(c1)NC(=O)/C(=C\c1ccccc1F)S2 (configuration not stated) | -0.909%
C=C1C(=O)[C@]23C[C@H]1CCC2[C@@]1(C)C(C[C@@H]3O)[C@](C)(C(=O)O)CC[C@@H]1O (some centres not stated) | 3.48%
CCc1nc2ccc(C(=O)Nc3ccc(OC)c(OC)c3)cn2c1N(C)C(=O)c1cccc(OC)c1 | 3.96%

Structure (SMILES) | max response
CCc1nc2c(OCc3ccc(C(F)(F)F)cc3)cccn2c1N(C)C(=O)CC(C)C | 9.67%
COc1cccc2sc(NNC(=O)c3nc4ccccc4s3)nc12 | -61.5% (active)
CN(C)C(=O)N=NC(=O)N(C)C | -58.3% (active)
O=[N+]([O-])c1cc(S(=O)(=O)Nc2cccc(Cl)c2)ccc1N=Nc1c(O)[nH]c2ccccc12 | -75.5% (active)
COc1cc(/C=N/NC(=O)c2ccc(N3CCCC3=O)cc2)ccc1O | 0.256%
CC(=O)NCC(=O)N(Cc1ccco1)C1(C(=O)NC2CCCC2)CCCCC1 | 1.69%
COC(=O)c1ccc2nc(C3CCCCC3)c(Cc3cccc(F)c3)n2c1 | -0.596%
O=C1NC[C@H](CCCCN2C[C@H](Cc3ccc(O)cc3)N(CC3CCCCC3)C(=O)C2=O)N(CCc2ccccc2)C1=O | -0.0714%
COc1cc(/C=N/O)cc(Br)c1OCc1cccc(Cl)c1 | 39.6%
CN1OC[C@@H]2CN(S(=O)(=O)c3cccc4ccccc34)[C@H](c3ccc(N4CCCCC4)cc3)C[C@@H]21 | 7.24%
COc1ccc(NC(=O)C2Cc3c(-c4ccc5c(c4)OCO5)ccnc3O2)cn1 (configuration not stated) | -13.8%
O=C(Nc1ccc(S(=O)(=O)Nc2nccs2)cc1)c1cc(-c2ccncc2)nc2ccccc12 | -67.1% (active)
C=CCn1cnc2scc(-c3ccccc3)c2c1=O | -1.04%
COc1cccc(CN(C)C(=O)CC[C@H]2O[C@@H](n3cnc4c(NC(=O)c5ccccc5)ncnc43)[C@H](O)[C@@H]2O)c1 | -6.93%
CC(C)C[C@@H]1COc2cc(N3CCC[C@@H]3CO)ccc2S(=O)(=O)N1 | 2.99%
O=C(Nc1ccc(S(=O)(=O)Nc2nccs2)cc1)c1cc(=O)[nH]c2ccccc12 | -12.6%
CN1OC[C@@H]2CN(C(=O)c3cccc4ccccc34)[C@H](c3ccc(N4CCCCC4)cc3)C[C@@H]21 | -0.774%
CCCCC(=O)N(C)c1c(CC)nc2c(OCc3ccc(S(C)(=O)=O)cc3)cccn12 | -1.42%
CCC(C(=O)NCc1ccccc1)n1c(Cc2cc(F)cc(F)c2)nc2ccccc21 (configuration not stated) | 0.77%
CC(CNC(=O)Cn1cnc2c(OCc3ccccc3)ncnc21)c1ccccc1 (configuration not stated) | 2.34%
C[C@@H]1C[C@@H]2O[C@H]2/C=C\C=C\C(=O)Cc2c(Cl)c(O)cc(O)c2C(=O)O1 | -50.5% (active)
COc1ccc(CNc2nc3c(c(=O)[nH]c(=O)n3C)n2Cc2ccccc2)cc1 | 6.3%
C=CCSc1nc2c(c(=O)[nH]c(=O)n2C)n1Cc1ccccc1 | 7.13%

Structure (SMILES) | max response
CCOc1ccc(NC(=O)c2ccc(NC(=O)COC(=O)c3ccc(NC(=O)CC#N)cc3)cc2)cc1 | -67.8% (active)
COc1ccc(N(C(=O)c2cccnc2)S(=O)(=O)c2ccc(OC)c(OC)c2)cc1 | 0.0951%
Cc1ccnc(SC2CC(=O)N(c3ccccc3)C2=O)n1 (configuration not stated) | -1.33%
Cc1ccnc(-n2sc3ccccc3c2=O)n1 | -98.6% (active)
O=C(NCc1cccs1)c1ccc(Br)o1 | 4.81%
C=CCOc1cccc(C2C(C(=O)c3ccc(C)o3)=C(O)C(=O)N2CCN2CCOCC2)c1 (configuration not stated) | 2.35%
O=C(/C=C/c1c(F)cccc1Cl)Nc1nn[nH]n1 | -56.7% (active)
O=C1NC(O)CCN1C1CC(O)C(CO)O1 (configuration not stated) | -0.0784%
N#Cc1ccc(/C=C2\CCn3c2nc2cc(C(=O)O)ccc2c3=O)cc1 | -10.5%
S=c1[nH]nc(-c2cc(-c3ccccc3)n[nH]2)n1/N=C/c1c2ccccc2cc2ccccc12 | -58.9% (active)
CN1CCN(c2ccc3c(c2)OC[C@H](Cc2ccccc2)NS3(=O)=O)CC1 | 6.74%
COCCN1C(=O)N[C@@H](c2ccccc2)C(C(=O)OC)=C1C | 3.31%
CCc1nnc(NS(=O)(=O)c2ccc(NC(=O)c3cccc(OC(F)(F)C(F)F)c3)cc2)s1 | -19.6%
CCc1nc2c(OCCOc3ccc(F)cc3)cccn2c1N(C)C(=O)c1ccccc1F | -7.43%
Cc1ccc(NC(=O)Cn2c(C)csc2=O)cc1 | 6.3%
COc1ccc(C(C)(O)c2nc(-c3cc(F)cc(F)c3)cs2)cc1 (configuration not stated) | 30.3%
CN(CC(=O)Nc1cccc(F)c1)C(=O)CC1CCCC1 | 2.62%
Cc1ccsc1C(=O)N/N=C/c1ccc([N+](=O)[O-])cc1 | -10.5%
Cc1ccc2c(CN3CCN(S(=O)(=O)c4ccccc4C(F)(F)F)CC3)cc(=O)oc2c1 | -4.51%
CCOc1ccc(CCN2C(=O)c3cccnc3C2=O)cc1OCC | -0.64%
CCOC(=O)C[C@H]1c2ccc(C(F)(F)F)cc2S(=O)(=O)N1c1ccccc1 | 2.77%
COC(=O)C1(C(=O)OC)C[C@H](c2ccccc2)N(Cc2ccccc2OC)[C@@H]1c1ccccc1 | 15.9%
O=C(CSc1nnc(SCc2ccc(F)cc2)s1)Nc1ccc(C(=O)O)cc1 | -51.9% (active)

Structure (SMILES) | max response
COc1cncc(-c2cnc3sc(NCCc4ccccn4)nn23)c1 | -5.87%
O=[N+]([O-])c1ccc(CN2CC(N3CCC(c4ccccc4)CC3)CS2(=O)=O)cc1 (configuration not stated) | 5.16%
O=C(NC1CCCCC1)C(c1cc2ccccc2o1)n1c(=O)c(-c2ccco2)nc2ccccc21 (configuration not stated) | -75.5% (active)
O=C(O)c1cc([N+](=O)[O-])c(Nc2cccc3ccccc23)c([N+](=O)[O-])c1 | -64.5% (active)
Cc1nnc(NC(=O)CCCOc2ccccc2)s1 | -10%
COC(=O)c1ccc2nc(-c3cccc(Br)c3)c(Cc3ccccc3C(F)(F)F)n2c1 | 4.18%
Cc1cccc(C)c1NC(=O)C(c1ccc(C(F)(F)F)cc1)n1c(=O)c(-c2ccco2)nc2ccccc21 (configuration not stated) | -54% (active)
Cc1cc(NC(=O)COc2ccc([N+](=O)[O-])cc2)no1 | -7.69%
OC[C@@H]1CN(C2CCCC2)C[C@H](n2cnc3c(NC4CCC4)ncnc32)O1 | -2.43%
CCOc1ccc(-n2c(O)c(/C=N/Nc3nnc(C)c(=O)[nH]3)c3ccccc3c2=O)cc1 | -64% (active)
Fc1cccc(Cc2c(-c3ccc(Cl)cc3)nc3ccc(Cl)cn23)c1 | 1.89%
CC1(C(=O)Nc2cccc(Oc3ccccc3)c2)CCN1Cc1ccccc1Cl (configuration not stated) | 19%
NNc1cccc(C=Cc2ccccc2)cc1=O | -74.4% (active)
O=C(CSc1nc2ccccc2c(=O)[nH]1)Nc1nc(-c2ccc(Br)cc2)cs1 | 2.06%
O=[N+]([O-])c1ccc(N2CCOCC2)cc1 | 2.48%
S=C(NCCc1ccccc1)Nc1ccccc1 | -4.55%
COc1cccc(/C=N/Nc2ccc(S(=O)(=O)Nc3ccccc3C(=O)O)cc2[N+](=O)[O-])c1O | -74.4% (active)
OC(c1ccc(Cl)c(F)c1)c1ncc(-c2ccccc2Cl)[nH]1 (configuration not stated) | 10.9%
O=C(c1ncn2c1c(=O)[nH]c1ccccc12)N1CCc2ccccc2C1 | -1.33%
COc1ccc(-c2ccc3[nH]c4c(c3c2)CCN2C[C@H]3[C@H](C)ON(C)[C@H]3C[C@@H]42)cc1 | 0.74%
COc1ccc(OC)c(C(O)c2ncc(-c3cccc(C(F)(F)F)c3)[nH]2)c1 (configuration not stated) | -2.56%
O=C(CSc1nc2ccccc2s1)Nc1ccc(C(=O)O)cc1 | -69.8% (active)
S=c1[nH]nc(-c2cc(-c3ccsc3)n[nH]2)n1-c1ccccc1 | -10.2%

Reference: PubChem BioAssay AID652105 (National Center for Advancing Translational Sciences (NCATS), 2013)
